# Test results taken from PubChem BioAssay (NCI).
# Compounds without any hit were thinned out: in the full panel of roughly 79,000, 15% have a hit. Unmarked numbers belong to inactive results. Active and inactive are the calls of the source. No stated cut-off is given here; in the data, active means growth inhibition above about 70%; inactive means the rest.
# What was measured:
# [1] = NCI Yeast Anticancer Drug Screen. Data for the wt1 strain (AID 149);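 further: 0% = growth of vehicle-treated wt1 cultures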; conditions: S. cerevisiae wt1 strain (SPY 50644) growth inhibition, hits give high values
# Method in brief: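 Growth inhibition read against vehicle controls after compound exposure of the wt1 yeast strain.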
# [2] = NCI Yeast Anticancer Drug Screen. Data for the rad50EPP+ strain (AID 151);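 further: 0% = growth of vehicle-treated control cultures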; conditions: S. cerevisiae rad50 mutant strain, hits give high values
# Method in brief: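 In this screen, rad50EPP+ yeast were exposed to compounds. Growth inhibition was scored against vehicle-treated controls.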
# [3] = NCI Yeast Anticancer Drug Screen. Data for the mgt1 strain (AID 153); conditions: S. cerevisiae mgt1 mutant growth inhibition, hits give high values
# Method in brief: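 mgt1 strain exposed; growth vs vehicle control recorded as inhibition.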
# [4] = NCI Yeast Anticancer Drug Screen. Data for the rad50 strain (AID 155);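 further: 0% = growth of vehicle-only cultures of the same strain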; conditions: S. cerevisiae rad50 strain growth inhibition, hits give high values
# Method in brief: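 Readout: growth inhibition relative to vehicle-treated cultures. Compound exposure was carried out in a genetically defined yeast strain deficient in DNA damage repair.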
# [5] = NCI Yeast Anticancer Drug Screen. Data for the mec2-1 strain (AID 157); conditions: S. cerevisiae mec2-1 strain, hits give high values
# Method in brief: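 Vehicle-treated cultures served as reference for growth inhibition of compound-exposed mec2-1 yeast.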
# [6] = NCI Yeast Anticancer Drug Screen. Data for the rad14 strain (AID 159);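 further: 0% = growth of vehicle-treated control cultures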; conditions: S. cerevisiae rad14 strain growth inhibition, hits give high values
# Method in brief: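 Growth inhibition vs vehicle controls; genetically altered yeast strain (DNA damage repair defect) treated with test compounds.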
# [7] = NCI Yeast Anticancer Drug Screen. Data for the sgs1 mgt1 strain (AID 161);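 further: 0% = growth of cultures given vehicle only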; conditions: S. cerevisiae sgs1 mgt1 strain, hits give high values
# Method in brief: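 Read-out: growth inhibition vs vehicle controls. Cells: mutant yeast strain deficient in DNA damage repair.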
# [8] = NCI Yeast Anticancer Drug Screen. Data for the CLN2oe strain (AID 163);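 further: 0% = growth of vehicle-only control cultures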; conditions: S. cerevisiae CLN2oe strain, hits give high values
# Method in brief: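 Inhibition relative to vehicle-treated yeast is reported. Cells: strain with genetic alteration in cell-cycle control, grown with compound.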
# [9] = NCI Yeast Anticancer Drug Screen. Data for the cln2 rad14 strain (AID 165);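 further: 0% = growth equal to vehicle treated cultures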; conditions: S. cerevisiae cln2 rad14 strain, hits give high values
# Method in brief: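 Each compound was tested on cln2 rad14 yeast. Inhibition of growth was calculated against vehicle-exposed controls.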
# [10] = NCI Yeast Anticancer Drug Screen. Data for the bub3 strain (AID 167); conditions: S. cerevisiae bub3 mutant strain, hits give high values
# Method in brief: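 Readout: yeast growth inhibition, expressed relative to vehicle-only wells. The test organism is a mutant strain from a panel with lesions in DNA repair or checkpoint genes.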
# [11] = NCI Yeast Anticancer Drug Screen. Data for the wt2 strain (AID 169);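 further: 0% = growth of vehicle-treated yeast cultures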; conditions: S. cerevisiae wt2 strain growth inhibition, hits give high values
# Method in brief: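 Inhibition of yeast growth was determined after compound treatment, normalised to controls receiving only vehicle.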
# [12] = NCI Yeast Anticancer Drug Screen. Data for the mlh1 strain (AID 171);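 further: 0% = growth of vehicle-treated control cultures of the same strain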; conditions: S. cerevisiae mlh1 strain growth inhibition, hits give high values
# Method in brief: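 Vehicle-normalised growth inhibition of a repair- or checkpoint-altered yeast strain following compound treatment.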
# [13] = NCI Yeast Anticancer Drug Screen. Data for the sgs1 strain (AID 173);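 further: 0% = growth of vehicle-only control cultures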; conditions: S. cerevisiae sgs1 mutant, hits give high values
# Method in brief: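 Screen format: yeast with repair or checkpoint alterations, compound exposure, growth read relative to vehicle.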
# [14] = NCI Yeast Anticancer Drug Screen. Data for the rad18 strain (AID 177); conditions: S. cerevisiae rad18 mutant growth inhibition, hits give high values
# Method in brief: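 Test articles were incubated with altered yeast defective in DNA damage repair. Results are given as inhibition of growth versus vehicle.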
# [15] = at 5.0 µM (retest, dose inferred, filed as 0.5)
# [16] = at 50.0 µM (retest, dose inferred, filed as 5.0)
structure (smiles),measurement,setting,value
CN(C)CCNC(=O)c1cccc2nc3c(ccc4ccccc43)nc12,growth inhibition,[1]; at 1.2 µM,-3%
same,growth inhibition,[1]; at 3.7 µM,-2%
same,growth inhibition,[1]; at 11.0 µM,2%
same,growth inhibition,[1]; at 33.0 µM,17%
same,growth inhibition,[1]; at 100.0 µM,85% (active)
same,growth inhibition,[2]; at 1.2 µM,-3%
same,growth inhibition,[2]; at 3.7 µM,1%
same,growth inhibition,[2]; at 11.0 µM,15%
same,growth inhibition,[2]; at 33.0 µM,75% (active)
same,growth inhibition,[2]; at 100.0 µM,96% (active)
same,growth inhibition,[3]; at 1.2 µM,-1%
same,growth inhibition,[3]; at 3.7 µM,-1%
same,growth inhibition,[3]; at 11.0 µM,1%
same,growth inhibition,[3]; at 33.0 µM,31%
same,growth inhibition,[3]; at 100.0 µM,99% (active)
same,growth inhibition,[4]; at 1.2 µM,3%
same,growth inhibition,[4]; at 3.7 µM,26%
same,growth inhibition,[4]; [15],13%
same,growth inhibition,[4]; at 11.0 µM,67%
same,growth inhibition,[4]; at 33.0 µM,91% (active)
same,growth inhibition,[4]; [16],94% (active)
same,growth inhibition,[4]; at 50.0 µM,90% (active)
same,growth inhibition,[4]; at 100.0 µM,98% (active)
same,growth inhibition,[5]; at 1.2 µM,-1%
same,growth inhibition,[5]; at 3.7 µM,2%
same,growth inhibition,[5]; [15],5%
same,growth inhibition,[5]; at 11.0 µM,10%
same,growth inhibition,[5]; at 33.0 µM,25%
same,growth inhibition,[5]; [16],23%
same,growth inhibition,[5]; at 50.0 µM,73.8% (active)
same,growth inhibition,[5]; at 100.0 µM,94% (active)
same,growth inhibition,[6]; at 1.2 µM,-2%
same,growth inhibition,[6]; at 3.7 µM,2%
same,growth inhibition,[6]; at 11.0 µM,14%
same,growth inhibition,[6]; at 33.0 µM,50%
same,growth inhibition,[6]; at 100.0 µM,99% (active)
same,growth inhibition,[7]; [15],3%
same,growth inhibition,[7]; [16],37%
same,growth inhibition,[7]; at 50.0 µM,40.2%
same,growth inhibition,[8]; at 1.2 µM,-5%
same,growth inhibition,[8]; at 3.7 µM,-1%
same,growth inhibition,[8]; at 11.0 µM,-2%
same,growth inhibition,[8]; at 33.0 µM,18%
same,growth inhibition,[8]; at 100.0 µM,72% (active)
same,growth inhibition,[9]; [15],4%
same,growth inhibition,[9]; [16],57%
same,growth inhibition,[9]; at 50.0 µM,26.9%
same,growth inhibition,[10]; at 1.2 µM,1%
same,growth inhibition,[10]; at 3.7 µM,3%
same,growth inhibition,[10]; [15],-40%
same,growth inhibition,[10]; at 11.0 µM,5%
same,growth inhibition,[10]; at 33.0 µM,24%
same,growth inhibition,[10]; [16],43%
same,growth inhibition,[10]; at 50.0 µM,24.1%
same,growth inhibition,[10]; at 100.0 µM,97% (active)
same,growth inhibition,[11]; at 1.2 µM,-2%
same,growth inhibition,[11]; at 3.7 µM,6%
same,growth inhibition,[11]; at 11.0 µM,-2%
same,growth inhibition,[11]; at 33.0 µM,13%
same,growth inhibition,[11]; at 100.0 µM,92% (active)
same,growth inhibition,[12]; at 1.2 µM,-1%
same,growth inhibition,[12]; at 3.7 µM,0%
same,growth inhibition,[12]; at 11.0 µM,3%
same,growth inhibition,[12]; at 33.0 µM,28%
same,growth inhibition,[12]; at 100.0 µM,98% (active)
same,growth inhibition,[13]; at 1.2 µM,-4%
same,growth inhibition,[13]; at 3.7 µM,-4%
same,growth inhibition,[13]; at 11.0 µM,1%
same,growth inhibition,[13]; at 33.0 µM,30%
same,growth inhibition,[13]; at 100.0 µM,98% (active)
same,growth inhibition,[14]; at 1.2 µM,-2%
same,growth inhibition,[14]; at 3.7 µM,2%
same,growth inhibition,[14]; at 11.0 µM,11%
same,growth inhibition,[14]; at 33.0 µM,61%
same,growth inhibition,[14]; at 100.0 µM,99% (active)
